Screening data from PubChem.
Sampled rows, rich in hits. Any-hit rate of the full collection: about 5.7%.
hcDAF-12 act = activates DAF-12 receptor from parasite H. contortus; HEK293 hcDAF-12 lit1-tk-luc reporter, luminescence; 0% DMSO, 100% Δ7-dafachronic acid; activation, % at 6.8 µM; 370,000 tested, 1.4% active;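 active means activation above the mean of all tested compounds plus 3 SD, cut at about 5.5% in these data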;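 further: 100% = response to 3 µM Δ7-dafachronic acid high control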
ssDAF-12 act = S. stercoralis DAF-12 activation, primary screen. HEK293 ssDAF-12/GRIP1 lit1-tk-luc reporter, luminescence; % of 3 µM dafachronic acid response. activation, % at 6.8 µM. 370,000 tested, 1% active;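 active means activation above the mean over all tested compounds plus 3 SD, cut at about 0.9% in these data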;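 further: 0% = DMSO-only wells and 100% = 3 µM delta7-dafachronic acid wells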
AHR act = activators of human aryl hydrocarbon receptor | P35869 | AHR-responsive luciferase reporter cells, luminescence | activation, % at 5 µM | 320,000 tested, 2.5% active | AID 2796; in the data active means activation above about 47%;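 further: 0% = vehicle wells and 100% = reference agonist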
hgDAF-12 ag = hgDAF-12 agonism, primary luciferase screen; HEK293 GAL4-hgDAF12 UAS-luciferase reporter, agonist luminescence; normalized to butyrate control; activation, % at 6.8 µM; 370,000 tested, 1.8% active;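 active means activation above a cutoff set at the mean of all screened compounds plus 3 SD, cut at about 10% in these data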;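 further: 0% = DMSO wells and 100% = sodium butyrate wells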
DAX1 inh-1 = inhibitors of DAX1 repression of SF-1 activated StAR promoter; AID 652010; inhibition, % at 6.8 µM; HEK293T StAR-luciferase reporter, SF-1/DAX-1 repression relief; 370,000 tested, 1.1% active;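 active means inhibition above the mean over all tested compounds plus 3 SD, cut at about 3.6% in these data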;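 further: 0% = DAX-1 cells with DMSO and 100% = cells lacking DAX-1 with DMSO; higher inhibition means more luminescence from relief of DAX-1 repression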
DAX1 inh-2 = NR0B1 (DAX1) inhibition | P51843 | HEK293 Gal4-DAX1 luciferase reporter, luminescence | inhibition, % at 6.75 µM | 340,000 tested, 0.99% active | AID 504766;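 active means inhibition above the mean over all tested compounds plus 3 SD, cut at about 4.2% in these data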;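 further: 0% = DAX1-transfected cells with DMSO and 100% = empty-vector control cells with DMSO; inhibition shows as a rise in luminescence from relieved DAX1 repression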
Target sequence (P51843 207-470 limits assumed): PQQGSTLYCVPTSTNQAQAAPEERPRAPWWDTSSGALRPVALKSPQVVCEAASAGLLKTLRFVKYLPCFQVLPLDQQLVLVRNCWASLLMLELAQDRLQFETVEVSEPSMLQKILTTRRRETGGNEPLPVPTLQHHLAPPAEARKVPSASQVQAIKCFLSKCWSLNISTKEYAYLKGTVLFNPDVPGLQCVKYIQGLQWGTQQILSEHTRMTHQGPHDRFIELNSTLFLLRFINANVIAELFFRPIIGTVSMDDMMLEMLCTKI
AHR act cf = confirmation of human aryl hydrocarbon receptor activators | shares compounds with AHR act | human cells, AHR-responsive luciferase reporter, luminescence | 2,300 tested, 87% active | AID 2845 | activation, % at 9 µM; in the data active means activation above about 49%;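 further: HepG2 hepatoma cells carrying a DRE-driven firefly luciferase reporter; 0% = vehicle wells and 100% = reference agonist wells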
PXR counter = counter-screen for AHR activators: human PXR activators. 2,300 tested, 88% active. AID 434939. cell-based PXR reporter, luciferase luminescence. shares compounds with AHR act. activation, % at 11.6 µM; in the data active means activation above about 11%;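 further: human hepatoma DPX-2 cells expressing full-length human PXR; 0% = DMSO and 100% = reference agonist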
DAX1 inh confirm = NR0B1 (human) inhibition, confirmation; HEK293T StAR-promoter luciferase reporter, SF-1/DAX-1 repression; shares compounds with DAX1 inh-1; AID 652134; 2,400 tested, 87% active; inhibition, % at 6.8 µM;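 active means inhibition above the average of every tested compound plus 3 SD, cut at about 3.8% in these data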;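 further: 0% = DAX-1 cells with DMSO and 100% = no DAX-1 control cells with DMSO; active compounds raise luminescence by relieving repression of the StAR reporter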
Target sequence (P51843 whole entry, looked up): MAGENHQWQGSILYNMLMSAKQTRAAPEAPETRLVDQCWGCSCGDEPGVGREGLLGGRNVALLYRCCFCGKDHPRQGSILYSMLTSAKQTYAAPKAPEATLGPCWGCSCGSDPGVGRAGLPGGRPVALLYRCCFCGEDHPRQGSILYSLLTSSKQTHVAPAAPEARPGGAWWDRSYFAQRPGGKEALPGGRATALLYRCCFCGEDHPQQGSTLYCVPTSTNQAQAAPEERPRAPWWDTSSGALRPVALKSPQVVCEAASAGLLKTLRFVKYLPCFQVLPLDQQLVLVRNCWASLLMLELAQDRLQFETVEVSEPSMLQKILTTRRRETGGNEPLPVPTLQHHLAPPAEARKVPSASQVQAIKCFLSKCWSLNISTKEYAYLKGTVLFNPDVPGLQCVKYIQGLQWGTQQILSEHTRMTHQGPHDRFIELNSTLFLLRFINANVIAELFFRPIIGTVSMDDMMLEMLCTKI
SF1 AF2mut Luc = counter-screen for DAX1 inhibitors: nonselective inhibitors with SF-1 AF2 mutant | shares compounds with DAX1 inh-1 | HEK293 StAR-luciferase, luminescence | inhibition, % at 6.8 µM | 2,400 tested, 78% active | AID 652136;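 active means inhibition above the mean of all tested compounds plus 3 SD, cut at about 3% in these data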;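 further: 0% = DAX-1 transfected cells with DMSO and 100% = cells without DAX-1 with DMSO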
Numbers without * were called inactive; . = no result given.

SMILES | hcDAF-12 act | ssDAF-12 act | AHR act | hgDAF-12 ag | DAX1 inh-1 | DAX1 inh-2 | AHR act cf | PXR counter | others
O=C(NC1CC1)C1=C[C@@H](C2CC2)C[C@@H](OCCCCO)O1 | -0.2 | -1.6 | 2.2 | -0.7 | 0.4 | 0.4 | . | .
Clc1ccc2nc(-c3ccc(Cl)nc3)[nH]c2c1 | 3.3 | -0.1 | 87.1* | 12.1* | 0.0 | 2.9 | 137.9* | 0.1
CN1CCN(c2ccc(-c3cccc(NC(=O)COc4ccccc4)c3)nn2)CC1 | 4.7 | 0.9 | -1.4 | 13.0* | 10.2* | 1.0 | . | . | DAX1 inh confirm=7.2*;SF1 AF2mut Luc=2.2
Cc1ccc2nc(SCC(=O)Nc3ccc(F)c([N+](=O)[O-])c3)[nH]c2c1 | -0.7 | -1.1 | 98.8* | -0.2 | -0.5 | -0.4 | 114.5* | 26.8*
COC(=O)c1c(-c2cccnc2)csc1NC(=O)c1ccc2c(c1)OCO2 | 3.0 | -0.2 | 113.6* | 6.2 | 8.2* | 0.8 | 23.1 | 4.8 | DAX1 inh confirm=12.1*;SF1 AF2mut Luc=6.8*
C/C=C/COC(=O)c1[nH]c2c(c1C)C(=O)CC(c1ccco1)C2 (stereo not drawn) | -1.9 | -0.2 | 115.9* | -2.6 | 2.4 | -4.2 | 40.7 | 196.5*
Cc1ccc(/C=N\NC(=O)c2ccc3c(c2)OCO3)o1 | 5.5 | -0.1 | 36.1 | 4.7 | 5.2* | 0.6 | . | . | DAX1 inh confirm=3.5;SF1 AF2mut Luc=2.9*
Cc1cc(Br)ccc1NC(=O)c1sc2ncnc(N3CCN(c4ccccn4)CC3)c2c1C | -0.7 | -1.1 | 79.9* | 1.9 | -0.3 | 0.1 | 90.9* | 19.4*
Cc1ccc(/C=C/C(=O)Nc2nccs2)o1 | 1.7 | -1.1 | 29.1 | 6.6 | 2.0 | 2.6 | . | .
O=C(Nc1nncs1)C1COc2ccccc2O1 (stereo not drawn) | -0.7 | -0.5 | 10.1 | 4.2 | 1.0 | 0.9 | . | .
Clc1ccc2[nH]c3c(NCCCN4CCOCC4)ncnc3c2c1 | 0.8 | -0.2 | 82.0* | 2.7 | -1.4 | -0.1 | 39.7 | 36.8*
Cc1cc(C)c2sc(NNC(=O)C3COc4ccccc4O3)nc2c1 (stereo not drawn) | 0.1 | -1.5 | 103.0* | -0.3 | -1.2 | -0.5 | 69.4* | 24.8*
c1ccc(OCc2nnc(-c3ccccc3)o2)cc1 | 0.5 | -1.1 | 4.1 | 8.0 | 2.7 | 1.3 | . | .
O=C(NCCCN1CCCC1=O)C(=O)Nc1cccc(F)c1 | 1.3 | -0.1 | 13.1 | 10.1 | 5.9* | 0.2 | . | . | DAX1 inh confirm=7.5*;SF1 AF2mut Luc=5.3*
Cc1cc(C)c2nc(SCC(=O)N3CC(=O)Nc4ccccc43)c(C#N)cc2c1 | -1.8 | -0.6 | 91.8* | -1.9 | 4.8* | -1.5 | 76.1* | 77.0* | DAX1 inh confirm=10.5*;SF1 AF2mut Luc=-7.5
CCC(C)OC(=O)c1[nH]c2c(c1C)C(=O)CC(c1ccc(N(C)C)cc1)C2 (stereo not drawn) | -2.7 | -1.0 | 82.5* | 11.3* | 0.4 | -0.3 | 35.4 | 70.4*
COc1ccc(-c2cc(C(=O)N3CCN(C(c4ccccc4)c4ccccc4)CC3)no2)cc1 | . | . | 1.2 | . | . | 0.4 | . | .
CC(=O)OCC(=O)N1CCN(C(=O)C(=O)c2cccc(C(F)(F)F)c2)CC1 | 2.1 | -0.3 | . | -0.9 | 0.0 | . | . | .
C=CCNc1sc(C(=O)c2ccccc2)c(N)c1-c1nc2ccccc2s1 | . | . | 131.9* | . | . | 1.0 | 89.7* | 43.5*
Nc1ncnc(Nc2cc(Cl)cc(Cl)c2)c1[N+](=O)[O-] | 0.5 | -1.2 | 4.8 | -2.4 | 0.1 | 2.2 | . | .
Cc1cc(N)n2ncc(-c3cccc(Br)c3)c2n1 | 3.8 | 0.5 | 93.0* | 10.2 | 4.9* | 0.4 | 124.6* | 34.0* | DAX1 inh confirm=7.0*;SF1 AF2mut Luc=3.7*
CSc1nc2[nH]c3c(c2c2nnnn12)CCCC3 | -1.8 | -1.7 | 115.6* | -0.2 | -1.4 | -1.8 | 106.9* | 44.3*
Cc1cc(S(=O)(=O)NC2CCCCC2)ccc1OCC(=O)NCc1ccccn1 | 0.1 | -0.9 | 5.9 | -0.1 | -0.2 | -0.4 | . | .
COc1ccc(N/C=C/C(=O)C(F)(F)F)cc1 | -1.1 | -0.9 | -2.8 | -0.6 | -0.2 | -0.4 | . | .
O=C(O)CN=C(NS(=O)(=O)c1ccc(Cl)cc1)c1ccccc1 | -0.5 | -0.3 | 3.2 | -0.9 | -0.3 | -0.8 | . | .
SMILES | hcDAF-12 act | ssDAF-12 act | AHR act | hgDAF-12 ag | DAX1 inh-1 | DAX1 inh-2 | AHR act cf | PXR counter | others
Cc1c(C(=O)NCc2ccccc2CN2CCCC2)oc2c(F)cccc12 | 1.8 | 0.0 | 80.3* | 8.4 | 0.3 | -0.2 | 95.4* | 38.5*
CC(=O)N1CCN(S(=O)(=O)c2ccccc2)C1c1ccccc1 (stereo not drawn) | -2.1 | -1.6 | 101.6* | -1.4 | -0.1 | 0.6 | 8.8 | 62.7*
C/C(=N\NC(=O)c1ccco1)c1cc2ccccc2o1 | 3.3 | -0.2 | 22.0 | 8.2 | 0.8 | 1.9 | . | .
Cc1c(C(=O)NCCN2C(=O)S/C(=C\c3cccnc3)C2=O)cccc1[N+](=O)[O-] | -0.4 | -0.9 | 3.7 | 2.4 | -0.6 | -0.6 | . | .
Nn1c(SCCOc2ccc(Cl)cc2)nnc1-c1cccnc1 | 0.5 | -1.2 | 91.0* | -0.6 | 0.0 | 1.1 | 124.6* | 21.9*
O=C(Nc1ccc2c(c1)OCCO2)c1ccc(Br)s1 | 5.8* | 1.5* | 1.3 | 12.5* | 5.9* | -1.5 | . | . | DAX1 inh confirm=13.8*;SF1 AF2mut Luc=5.6*
O=C(Nc1cccc(N2CCCC2)c1)c1cccs1 | -0.1 | -0.9 | 88.2* | 0.2 | -0.1 | -0.2 | 91.8* | 37.3*
Cc1cc(Oc2cccnc2)ccc1NC(=O)Cc1c(C)[nH]c2ccccc12 | 1.1 | -0.6 | . | 0.9 | -1.2 | . | . | .
Cc1nn2c(-c3ccncc3)ccnc2c1Br | -1.8 | -1.2 | -0.9 | -0.4 | -0.9 | -0.2 | . | .
CCc1ccc(-c2csc(-c3c[nH]c4ccccc34)n2)cc1 | 6.2* | 0.3 | 87.1* | 8.3 | 1.4 | 1.3 | 123.7* | 28.8*
COc1ccc(C(=O)Nc2nnc(SCC(=O)NCc3ccco3)s2)c(OC)c1 | 2.2 | 0.1 | 3.9 | 9.6 | 5.0* | -1.7 | . | . | DAX1 inh confirm=5.5*;SF1 AF2mut Luc=0.5
Cc1ccc(C)c(OCc2nc3ccc(S(=O)(=O)Nc4c(C)n(C)n(-c5ccccc5)c4=O)cc3[nH]2)c1 | -0.5 | -1.4 | 6.7 | -0.5 | -0.7 | -0.6 | . | .
O=C(CN1C(=O)NC2(CCCCCC2)C1=O)NCc1ccccc1 | 0.0 | -1.0 | -1.1 | -0.1 | 1.6 | 0.8 | . | .
COc1ccc(O)c(C2=Nc3ccccc3N=C(c3cccs3)C2)c1 | 1.5 | 0.0 | 35.6 | 6.8 | 0.9 | -0.3 | . | .
